# Over roughly 140,000 sequences, “enrichment ratio after two sorts for PhoP signalling” has its median near 0; the highest 2% begin near 11. What follows is part of a selection rich in the highest values, with near analogues and random picks from the rest.
# B1: PhoQ; a variant is named by its letters at X, in order, P23837 (parent)
# chain: MKKLLRLFFPLSLRVRFLLATAAVVLVLSLAYGMVALIGYSVSFDKTTFRLLRGESNLFYTLAKWENNKLHVELPENIDKQSPTMTLIYDENGQLLWAQRDVPWLMKMIQPDWLKSNGFHEIEADVNDTSLLLSGDHSIQQQLQEVREDDDDAEMTHSVAVNVYPATSRMPKLTIVVVDTIPVELKSSYMVWSWFIYVLSANLLLVIPLLWVAAWWSLRPIEALAKEVRELEEHNRELLNPATTRELTSLVRNLNRLLKSERERYDKYRTTLTDLTHSLKTPLXXLQXXLRSLRSEKMSVSDAEPVMLEQISRISQQIGYYLHRASMRGGTLLSRELHPVAPLLDNLTSALNKVYQRKGVNISLDISPEISFVGEQNDFVEVMGNVLDNACKYCLEFVEISARQTDEHLYIVVEDDGPGIPLSKREVIFDRGQRVDTLRPGQGVGLAVAREITEQYEGKIVAGESMLGGARMEVIFGRQHSAPKDE
# Variants of: B1
# Assay: enrichment ratio after two sorts for PhoP signalling (ratio (wild type AVST 3.29)); higher = more functional
# Conditions: with PhoP (E. coli)
row,Variant,enrichment ratio
1,NNFP,≤ 0.25
2,QNYN,≤ 0.25
3,NSYV,≤ 0.25
4,AVPN,≤ 0.25
5,FCMQ,1.02
6,FFDG,≤ 0.25
7,FCDG,≤ 0.25
8,TSDG,0.59
9,PVDG,≤ 0.25
10,YTDG,≤ 0.25
11,QSDG,11.8
12,QGDG,11.8
13,TVDG,≤ 0.25
14,KSDG,≤ 0.25
15,QTDG,13.5
16,FTDG,≤ 0.25
17,QVDG,30.4
18,LTLA,≤ 0.25
19,HNKA,≤ 0.25
20,AFKV,≤ 0.25
21,RRQL,≤ 0.25
22,RSSV,≤ 0.25
23,VLVH,≤ 0.25
24,TVDW,≤ 0.25

row,Variant,enrichment ratio
1,TEFA,11.3
2,QEFN,3.01
3,TEFS,10.9
4,TEFN,18.2
5,MEFN,7.67
6,TEFC,14.4
7,TEFH,12.1
8,QEFH,≤ 0.25
9,TEFQ,8.52
10,TEFI,9.19
11,TEFP,≤ 0.25
12,MEFH,4.99
13,GKHH,≤ 0.25
14,NVPN,≤ 0.25
15,VKNT,≤ 0.25
16,GVCV,3.13
17,AWFR,≤ 0.25
18,RMDG,≤ 0.25
19,DDGS,≤ 0.25
20,LMRD,≤ 0.25
21,FKNL,≤ 0.25
22,FPYE,≤ 0.25
23,HPWR,≤ 0.25
24,WNMS,≤ 0.25

row,Variant,enrichment ratio
1,NTFG,≤ 0.25
2,TEFG,19
3,MEFG,5.56
4,NEFG,≤ 0.25
5,WVYE,≤ 0.25
6,PMID,≤ 0.25
7,FDCG,≤ 0.25
8,KDCG,≤ 0.25
9,ANCG,26.6
10,RGCG,≤ 0.25
11,NHCG,≤ 0.25
12,TDCG,13.4
13,TGCG,24.4
14,AKCG,2.88
15,VHCG,≤ 0.25
16,AHCG,15.3
17,ADCG,1.58
18,PGCG,≤ 0.25
19,AIDP,≤ 0.25
20,IFDW,≤ 0.25
21,PKQC,≤ 0.25
22,DRKW,≤ 0.25
23,LGNW,≤ 0.25
24,FFWM,≤ 0.25

row,Variant,enrichment ratio
1,FMLS,≤ 0.25
2,ANIG,29.2
3,ADIG,≤ 0.25
4,AHIG,≤ 0.25
5,REKI,≤ 0.25
6,KRHD,≤ 0.25
7,LMWD,≤ 0.25
8,GELH,11.9
9,GELM,15.9
10,GEKA,≤ 0.25
11,GETH,≤ 0.25
12,GETK,≤ 0.25
13,GELF,9.93
14,GYLH,≤ 0.25
15,GELG,22.4
16,GENS,≤ 0.25
17,GETC,3.51
18,GETI,11.6
19,GYLG,≤ 0.25
20,HGYA,≤ 0.25
21,STTP,≤ 0.25
22,YKHK,≤ 0.25
23,SYEL,≤ 0.25
24,TAIS,0.325

row,Variant,enrichment ratio
1,NLWP,≤ 0.25
2,RDCA,≤ 0.25
3,EMPC,≤ 0.25
4,PMHF,≤ 0.25
5,DDQI,≤ 0.25
6,PLHV,≤ 0.25
7,KPNT,≤ 0.25
8,RISY,≤ 0.25
9,GEWI,≤ 0.25
10,GELA,18.1
11,GELS,8.59
12,ASCY,0.505
13,LYCM,≤ 0.25
14,SGIV,7.69
15,ANIQ,11
16,HVDI,≤ 0.25
17,WNPW,≤ 0.25
18,TEYY,10.3
19,TEEG,9.76
20,TEGQ,≤ 0.25
21,TECG,15.7
22,TECQ,12.3
23,TECI,2.38
24,NECQ,≤ 0.25

row,Variant,enrichment ratio
1,TEAI,20.4
2,NECG,≤ 0.25
3,NEAI,≤ 0.25
4,TECA,0.528
5,TECS,26.8
6,KAWS,≤ 0.25
7,GAMP,≤ 0.25
8,KTEG,≤ 0.25
9,STDK,≤ 0.25
10,AAVN,≤ 0.25
11,KDFG,≤ 0.25
12,TECV,22.2
13,NECW,≤ 0.25
14,QECV,8.7
15,MECW,≤ 0.25
16,TECW,37.6
17,TPKM,≤ 0.25
18,LMLV,≤ 0.25
19,GRQP,≤ 0.25
20,FEMD,≤ 0.25
21,KCMI,≤ 0.25
22,FTPA,0.426
23,VYMI,≤ 0.25
24,NSMI,2.19

row,Variant,enrichment ratio
1,FEMW,≤ 0.25
2,FCMS,≤ 0.25
3,FCMI,33.7
4,VCMI,17.6
5,FEMI,13
6,YTMI,6.21
7,FTMI,13.1
8,PKDI,≤ 0.25
9,LYLD,≤ 0.25
10,HNKV,≤ 0.25
11,VKIK,≤ 0.25
12,ALCW,6.49
13,YKFA,≤ 0.25
14,VGHR,≤ 0.25
15,HQYF,≤ 0.25
16,SEVV,13.1
17,GGVV,≤ 0.25
18,MEVV,2.27
19,SQVV,8.77
20,NEVV,≤ 0.25
21,SLVV,1.38
22,MAVV,≤ 0.25
23,FEVV,11.9
24,FCVV,≤ 0.25

row,Variant,enrichment ratio
1,GEVV,17.2
2,GETD,≤ 0.25
3,TEVV,12.9
4,NFKG,≤ 0.25
5,QAIA,≤ 0.25
6,SNFP,≤ 0.25
7,SCGI,12.6
8,KYGI,≤ 0.25
9,SRGI,≤ 0.25
10,STGI,4.79
11,SNGI,12.1
12,FMGW,≤ 0.25
13,HQYK,≤ 0.25
14,SCNT,≤ 0.25
15,SCAT,16.1
16,SCLT,13.3
17,SCLS,9.62
18,SWLN,≤ 0.25
19,SCLN,11.7
20,SCLA,11.8
21,SCDT,≤ 0.25
22,SCVA,4.93
23,SCIT,1.21
24,SCVT,1.01

row,Variant,enrichment ratio
1,SCVN,11.1
2,PRNP,≤ 0.25
3,AWLY,≤ 0.25
4,SHFY,≤ 0.25
5,VDWL,≤ 0.25
6,MMEY,≤ 0.25
7,TQTE,26.4
8,SQTE,26.5
9,KSTE,≤ 0.25
10,FQTE,≤ 0.25
11,TQQK,≤ 0.25
12,EQTE,≤ 0.25
13,YTEA,≤ 0.25
14,PPGL,≤ 0.25
15,VGLC,16.6
16,GGLC,4.03
17,AALC,13.9
18,AGLC,12.4
19,VYLC,≤ 0.25
20,YALC,3.77
21,TGLC,10
22,VFLC,≤ 0.25
23,NALC,≤ 0.25
24,NNPM,≤ 0.25

row,Variant,enrichment ratio
1,QKWG,≤ 0.25
2,ASFD,≤ 0.25
3,KIHF,≤ 0.25
4,NGVA,≤ 0.25
5,KLRA,≤ 0.25
6,SEAC,19.8
7,MKAC,≤ 0.25
8,DMAC,≤ 0.25
9,SLAC,2.46
10,QKAC,≤ 0.25
11,SFAC,≤ 0.25
12,QEAC,16
13,MEAC,37.3
14,MMAC,3.29
15,YWAC,≤ 0.25
16,NEAC,15.1
17,STAC,4.33
18,NIYV,≤ 0.25
19,IRLQ,≤ 0.25
20,HPHQ,≤ 0.25
21,QISV,≤ 0.25
22,SDLF,≤ 0.25
23,TCEE,≤ 0.25
24,MKWH,≤ 0.25

row,Variant,enrichment ratio
1,QAWW,≤ 0.25
2,QCDG,≤ 0.25
3,YQQR,≤ 0.25
4,SQAC,13.4
5,KSAC,≤ 0.25
6,VEAC,0.99
7,FSAC,≤ 0.25
8,NQAC,≤ 0.25
9,EQAC,≤ 0.25
10,TEAC,25.6
11,SSAC,11.3
12,KAAC,≤ 0.25
13,PWYS,≤ 0.25
14,WGDA,≤ 0.25
15,NQIK,≤ 0.25
16,TQQF,33.4
17,TQTD,≤ 0.25
18,TQSF,7.45
19,TQHI,3.97
20,TQHP,≤ 0.25
21,DWSM,≤ 0.25
22,TQHF,16.2
23,TQMS,4.53
24,TQHQ,13.8

row,Variant,enrichment ratio
1,RNSM,≤ 0.25
2,TQSM,23.3
3,LAQF,≤ 0.25
4,NYQY,≤ 0.25
5,NTGP,≤ 0.25
6,YRMS,≤ 0.25
7,FSKE,≤ 0.25
8,MTHL,7.87
9,PNLT,≤ 0.25
10,TPTL,≤ 0.25
11,SMDI,≤ 0.25
12,REVG,≤ 0.25
13,WQFM,≤ 0.25
14,PAAY,≤ 0.25
15,ENTT,≤ 0.25
16,GKMH,≤ 0.25
17,KCNH,≤ 0.25
18,LNPK,≤ 0.25
19,DECI,≤ 0.25
20,MEGM,≤ 0.25
21,DECV,25.8
22,DPCV,≤ 0.25
23,NECS,≤ 0.25
24,MKCS,≤ 0.25

row,Variant,enrichment ratio
1,MELS,9.24
2,MECK,27.3
3,MECS,11.2
4,MEWI,24
5,MERM,≤ 0.25
6,MELA,≤ 0.25
7,VHCY,≤ 0.25
8,MPCS,≤ 0.25
9,PKNK,≤ 0.25
10,PCQL,≤ 0.25
11,ICAL,0.516
12,STWD,≤ 0.25
13,TWLL,≤ 0.25
14,FYED,≤ 0.25
15,FVPW,≤ 0.25
16,NCRM,≤ 0.25
17,MMCV,4.31
18,MECI,12.8
19,MECV,18.2
20,MECA,3
21,NECV,≤ 0.25
22,MEGD,≤ 0.25
